Measured values as given in the antibiotic and cytotoxicity screens of Wong et al. (2023).
Out of some 39,000 compounds screened, about 1,500 (3.8%) were called active. For the sample, actives were picked, then their nearest neighbours and some compounds at random.

system: HSkMC (human skeletal muscle cells); assay: cytotoxicity call (relative viability < 0.9); conditions: 10 µM

Compound | cytotoxicity call
C[C@@H]1CCCCO[C@H](CN(C)Cc2ccc(Cl)c(Cl)c2)[C@@H](C)CN([C@H](C)CO)C(=O)c2cc(NC(=O)c3ccncc3)ccc2O1 | inactive
COCC(=O)N(C)C[C@H]1Oc2cc(C#Cc3cccnc3)ccc2S(=O)(=O)N([C@H](C)CO)C[C@H]1C | inactive
COc1ccc(CN(C)C[C@@H]2Oc3c(NC(=O)c4cnccn4)cccc3C(=O)N([C@H](C)CO)C[C@H]2C)cc1 | inactive
C[C@@H]1CN([C@H](C)CO)C(=O)Cc2cc(NS(=O)(=O)c3cccs3)ccc2O[C@@H]1CN(C)Cc1ccc(Oc2ccccc2)cc1 | active
C[C@@H]1CN([C@@H](C)CO)C(=O)c2cc(NC(=O)CCCN(C)C)ccc2O[C@@H](C)CCCCO[C@H]1CN(C)CC1CCCCC1 | inactive
CC1(C)C=Cc2c(c3c(c4c(=O)c(-c5ccc(O)c(O)c5)coc24)OC(C)(C)CC3)O1 | inactive
C[C@@H]1CN([C@H](C)CO)C(=O)Cc2cc(NS(C)(=O)=O)ccc2O[C@H]1CN(C)S(=O)(=O)c1cccs1 | inactive
Cc1nn(C[C@@H](O)Cn2cnc3c2c(=O)n(C)c(=O)n3C)c(C)c1Br | inactive
COCC(=O)Nc1ccc2c(c1)C(=O)N(C)C[C@@H](OC)[C@@H](C)CN(C(=O)Cc1cccnc1)[C@H](C)CO2 | inactive
CC(=O)O[C@H](C[C@H](O)C(C)(O)CCC=C(C)C)/C(C)=C/COC[C@@H](O)[C@@H](O)[C@@H](O)[C@@H](O)CO (stereo partly drawn) | inactive
C[C@H]1CN([C@@H](C)CO)C(=O)Cc2cc(NS(C)(=O)=O)ccc2O[C@@H]1CN(C)Cc1ccc2c(c1)OCO2 | inactive
Cn1cnc(S(=O)(=O)N2C[C@H](O)COC[C@@H]3O[C@H](CC(=O)NCc4cc(F)cc(F)c4)CC[C@H]32)c1 | inactive
C[C@@H]1CCCCO[C@H](CN(C)C(=O)Cc2ccccc2)[C@H](C)CN([C@H](C)CO)C(=O)c2cc(NS(=O)(=O)c3ccc(Cl)cc3)ccc2O1 | inactive
C[C@@H]1CN([C@@H](C)CO)C(=O)c2cc(NC(=O)Nc3ccccc3)ccc2O[C@@H]1CN(C)Cc1ccc(Oc2ccccc2)cc1 | active
CCCNc1nc(=O)c(C)n[nH]1 | inactive
C[C@H]1O[C@@H](O[C@H]2[C@@H](O)C[C@H](O[C@H]3[C@@H](O)C[C@H](O[C@H]4CC[C@@]5(C)[C@H](CC[C@@H]6[C@@H]5CC[C@]5(C)[C@@H](C7=CC(=O)OC7)CC[C@]65O)C4)O[C@@H]3C)O[C@@H]2C)C[C@H](O)[C@@H]1O | active
Cc1cc(O)n(C[C@H]2CCCO2)c(=O)c1C#N | inactive
Nc1c2c(nc3ccccc13)CCCC2 | inactive
COc1cc(CN2CCC(C(=O)N[C@@H](c3ccc(F)cc3)c3ccc4ccccc4n3)CC2)cc(OC)c1 | inactive
C[C@@H]1CCCCO[C@H](CN(C)Cc2ccc3c(c2)OCO3)[C@H](C)CN([C@@H](C)CO)C(=O)c2cc(NC(=O)Nc3ccc(C(F)(F)F)cc3)ccc2O1 | active
CO[C@@]12[C@@H]3N[C@@H]3CN1C1=C(C(=O)C(N)=C(C)C1=O)[C@@H]2COC(N)=O | active
C[C@H]1CN([C@@H](C)CO)C(=O)c2c(c3ccccc3n2C)-c2ccccc2CO[C@@H]1CN(C)S(=O)(=O)c1ccc(Cl)cc1 | inactive
Nc1ccccc1CO | inactive

Compound | cytotoxicity call
COc1ccc(cc1)CN1C[C@]2(CCN(CC2)Cc2ccccc2OC)c2c([nH]c3cc(ccc23)OC)[C@@H]1CO | inactive
COC(=O)[C@@H](Cc1ccc(-n2cc(-c3ccc(C(=O)NO)s3)nn2)cc1)N1CC2=C[C@H](C3CC3)n3c(=O)n(C)c(=O)n3[C@@H]2[C@H]1[C@H](O)Cc1ccccc1 | inactive
C[C@H]1CN([C@@H](C)CO)C(=O)c2cc(NS(=O)(=O)c3ccc(Cl)cc3)ccc2O[C@@H]1CN(C)Cc1ccc(C(F)(F)F)cc1 | active
CNC(=O)CN1C(=O)[C@@H]2[C@@H](C1=O)[C@@H]1C=C[C@@H]2C1 | inactive
CC1=C(/C=C/C(C)=C/C=C/C(C)=C\C(=O)O)C(C)(C)CCC1 | inactive
O=C(C[C@H]1C=C[C@@H](NC(=O)c2ccncc2)[C@@H](CO)O1)NCc1ccncn1 | inactive
O=C1N[C@H](Cc2c[nH]c3ccccc23)COC(=O)[C@@H](Cc2ccc(F)cc2)CCC=CC[C@H]1CC(=O)N(CCO)Cc1ccccc1 | inactive
Nc1ccc2cc3ccc(N)cc3nc2c1.O=S(=O)(O)O | active
COc1ccccc1C#Cc1ccc2c(c1)O[C@H](CN(C)Cc1cccnc1)[C@H](C)CN([C@H](C)CO)S2(=O)=O | inactive
C[C@@H]1CN([C@@H](C)CO)C(=O)c2ccccc2-c2ccccc2CO[C@@H]1CN(C)C(=O)Nc1ccc(F)cc1 | inactive
C[C@@H]1CN([C@@H](C)CO)S(=O)(=O)c2ccc(C#CCN(C)C)cc2O[C@@H]1CN(C)Cc1ccccc1F | inactive
COc1ccc(NC(=O)Nc2ccc3c(c2)C(=O)N([C@@H](C)CO)C[C@@H](C)[C@@H](CN(C)C(=O)NC2CCCCC2)OCCCC[C@@H](C)O3)cc1 | active
C[C@H]1CN([C@@H](C)CO)C(=O)Cc2cc(NC(=O)Cc3ccccc3)ccc2O[C@@H]1CN(C)C(=O)Nc1cccc2ccccc12 | inactive
c1cnc(-c2cc[nH]n2)cn1 | inactive
O=C(N[C@H]1CCN(C(=O)c2cc(C(F)(F)F)cc(C(F)(F)F)c2)[C@H](Cc2ccc(Cl)cc2)C1)c1ccnc2ccccc12 | active
C[C@@H]1CN([C@@H](C)CO)C(=O)Cc2cc(NC(=O)C3CCCCC3)ccc2O[C@H]1CN(C)C(=O)Nc1ccc(C(F)(F)F)cc1 | inactive
C[C@H](CO)N1C[C@H](C)[C@@H](CN(C)CC2CCCCC2)OCCCC[C@H](C)Oc2ccc(NC(=O)CCCCCC(=O)Nc3ccccc3N)cc2C1=O | inactive
Cc1noc(C)c1S(=O)(=O)Nc1ccc2c(c1)C(=O)N([C@H](C)CO)C[C@H](C)[C@H](CN(C)C(=O)Nc1cccc3ccccc13)OCCCC[C@@H](C)O2 | inactive
C[C@H](CO)N1C[C@H](C)[C@H](CN(C)C(=O)Nc2ccccc2)OCc2ccccc2-c2c(n(C)c3ccccc23)C1=O | inactive
C[C@@H]1CCCCO[C@H](CN(C)Cc2ccc(C(F)(F)F)cc2)[C@@H](C)CN([C@@H](C)CO)C(=O)c2cc(NS(=O)(=O)c3ccc(Cl)cc3)ccc2O1 | active
COc1cccc(S(=O)(=O)N(C)C[C@@H]2OCc3cnnn3CCCC(=O)N([C@H](C)CO)C[C@@H]2C)c1 | inactive
C[C@@H]1CN([C@H](C)CO)C(=O)c2cc(NC(=O)c3ccncc3)ccc2O[C@H]1CN(C)S(=O)(=O)c1ccc(F)cc1 | inactive
COc1ccc(NC(=O)N(C)C[C@@H]2OCCCC[C@H](C)Oc3ccc(NC(=O)Nc4ccc(F)cc4)cc3C(=O)N([C@H](C)CO)C[C@@H]2C)cc1 | inactive

Compound | cytotoxicity call
C[C@@H]1CCCCO[C@H](CN(C)Cc2ccc(Cl)c(Cl)c2)[C@H](C)CN([C@@H](C)CO)C(=O)c2cc(NC(=O)C3CCCCC3)ccc2O1 | inactive
Cc1cc(NC(=O)CCCC(=O)O)n(C)n1 | inactive
C/C=C/c1ccc2c(c1)O[C@@H](CN(C)S(=O)(=O)c1ccc(C)cc1)[C@@H](C)CN([C@@H](C)CO)S2(=O)=O | inactive
C[C@H](CO)N1C[C@H](C)[C@@H](CN(C)Cc2ccc(Oc3ccccc3)cc2)Oc2ccc(NS(=O)(=O)c3ccc(Cl)cc3)cc2CC1=O | inactive
COc1ccc(C#Cc2ccc([C@H]3[C@H](CO)N4CCCCN(S(=O)(=O)c5cn(C)cn5)C[C@@H]34)cc2)cc1 | inactive
COc1ccc(S(=O)(=O)N2C[C@H](O)COC[C@@H]3O[C@H](CC(=O)N[C@@H]4CCN(Cc5ccccc5)C4)CC[C@H]32)cc1 | inactive
CC(C)(N)C(=O)N[C@H](COCc1ccccc1)C(=O)N1CCC2(CC1)CN(S(C)(=O)=O)c1ccccc12 | active
C[C@H](CO)N1C[C@H](C)[C@H](CN(C)Cc2ccc3c(c2)OCO3)Oc2c(NC(=O)Nc3ccc(C(F)(F)F)cc3)cccc2C1=O | inactive
C[C@H]1CN([C@@H](C)CO)C(=O)c2cccc(NC(=O)Nc3ccc4c(c3)OCO4)c2O[C@@H]1CN(C)C(=O)Nc1ccc(C(F)(F)F)cc1 | inactive
COc1ccc(-n2cc(C(=O)NO)nn2)cc1 | active
Cc1c2oc3c(C)ccc(C(=O)N[C@@H]4C(=O)N[C@H](C(C)C)C(=O)N5CCC[C@H]5C(=O)N(C)CC(=O)N(C)[C@@H](C(C)C)C(=O)O[C@@H]4C)c3nc-2c(C(=O)N[C@@H]2C(=O)N[C@H](C(C)C)C(=O)N3CCC[C@H]3C(=O)N(C)CC(=O)N(C)[C@@H](C(C)C)C(=O)O[C@@H]2C)c(N)c1=O | active
C[C@@H]1CN([C@@H](C)CO)C(=O)c2cccc(NC(=O)Nc3ccc(C(F)(F)F)cc3)c2O[C@@H]1CN(C)CC1CCCCC1 | inactive
CNC(=O)CN1CCO[C@H]2CN(C(=O)c3cnccn3)C[C@@H]21 | inactive
C=CC[C@@H](CC(=O)N(CCO)Cc1ccccc1)C(=O)NC[C@@H](OC(=O)[C@@H](CC=C)Cc1ccc(F)cc1)c1ccccc1 | inactive
C[C@H](CO)N1C[C@H](C)[C@@H](CN(C)S(=O)(=O)c2ccc(F)cc2)Oc2ccc(NC(=O)C3CC3)cc2CC1=O | inactive
C[C@H]1CN([C@@H](C)CO)C(=O)c2cc(NC(=O)NC3CCCCC3)ccc2O[C@H]1CN(C)S(=O)(=O)c1cn(C)cn1 | inactive
C[C@H]1CN([C@@H](C)CO)C(=O)Cc2cc(NC(=O)Nc3ccc(F)cc3)ccc2O[C@@H]1CN(C)CC1CCCCC1 | inactive
Cc1noc(C)c1S(=O)(=O)N(C)C[C@H]1Oc2c(NC(=O)NC3CCCCC3)cccc2C(=O)N([C@H](C)CO)C[C@@H]1C | inactive
COCCOC(=O)N1C(=O)[C@@]2(c3cc(C#CC4=CCCCC4)ccc31)[C@H](c1ccc(OCCO)cc1)N1[C@H](c3ccccc3)[C@H](c3ccccc3)OC(=O)[C@H]1[C@@H]2C(=O)N1CCc2cc(OC)c(OC)cc2C1 | inactive
Cc1noc(C)c1S(=O)(=O)N(C)C[C@@H]1Oc2ccc(NC(=O)Cc3cn(C)c4ccccc34)cc2CC(=O)N([C@@H](C)CO)C[C@@H]1C | active
CCCCc1oc2ccccc2c1C(=O)c1cc(I)c(OCCN(CC)CC)c(I)c1.Cl | inactive
COC(=O)[C@@]12OC[C@]34[C@H]([C@@H](O)[C@@H]1O)[C@@]1(C)CC(=O)C(=O)[C@H](C)[C@@H]1C[C@H]3OC(=O)[C@H](OC(=O)/C=C(\C)C(C)C)[C@@H]24 | active
